VACV Venus inh: vaccinia inhibition (Venus reporter) | Vaccinia virus Venus reporter expression, fluorescence | Potency, µM (series often up to 36.5 µM), inactives show at the highest dose activity change, negative = inhibition, actives largely listed as inhibitors | 0.46% of 330,000 active | AID 720580; calls by dose curve; tested in A549 cells; also: potency is read from the fitted curve at half-maximal effect; nearly all actives have a fitted effect of over 30% in size
HCMV antiviral: blocks human cytomegalovirus replication; HFF cells, HCMV-luciferase reporter, 72 h; active compounds read low; activity change, negative = inhibition, % at 57.5 µM; 4.5% of 410,000 active; AID 1259415; in the data active = activity change below about -60%; inconclusive = no clear call, values can overlap the other calls; inactive = above about -39%
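Cell-based, HFFs, 1000 cells/well, 16 h 37C; cpds in DMSO + HCMV-luc, MOI 1 PFU/cell; 72 h 37C; OneGlo luminescence after 5 min RT; norm. to buffer vs Salinomycin 10uM.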
Marburg entry inh: blocks Marburg virus binding to or entry into cells; Marburg virus pseudotyped entry inhibition, cell reporter; Potency, µM (doses to about 37.8 µM), inactives show top-dose activity change, negative = inhibition, hits mostly inhibitors; 1.8% of 300,000 active; AID 540276; calls by dose curve; tested in HEK293 cells; also: potency is read from the fitted curve at half-maximal effect
LASV entry inh: blocks Lassa virus binding to or entry into cells | 1.2% of 300,000 active | Potency, µM (top dose mostly 37.9 µM), for the others: at the highest dose activity change, negative = inhibition, usual class: inhibitors | Lassa virus pseudotype entry inhibition, cell reporter; calls by dose curve; tested in HEK293 cells; also: potency is read from the fitted curve at half-maximal effect; nearly all actives have a fitted effect of over 50% in size
VACV mCherry inh: inhibitors of vaccinia virus infection (mCherry reporter signal); Vaccinia virus mCherry reporter infection, fluorescence; 0.63% of 310,000 active; Potency, µM (highest dose often 36.5 µM), for the others: at the top dose activity change, negative = inhibition, most hits filed as inhibitors; calls by dose curve; tested in A549 cells; also: potency is read from the fitted curve at half-maximal effect; nearly all actives have a fitted effect of over 35% in size
FMDV inh: antivirals against foot and mouth disease virus; Potency, µM (doses to about 57.9 µM), without a hit: at the highest dose activity change, negative = inhibition, actives largely listed as inhibitors; FMDV antiviral cell-based qHTS; 1.2% of 410,000 active; calls by dose curve; tested in HEK293T cells; also: read-out not given here; potency is read from the fitted curve at half-maximal effect; nearly all actives have a fitted effect of over 45% in size
Starred values were filed as active, the others as inactive; i = inactive; ? = inconclusive; . = no result given; [ ] = remark or other dose. A selection: hits, their analogues and other compounds. The true share with any hit is near 6.5%. % is scaled to controls: 0 for no effect and ±100 for the full control effect.

SMILES	VACV Venus inh	HCMV antiviral	Marburg entry inh	LASV entry inh	VACV mCherry inh	FMDV inh
N#Cc1ccc(C(=O)NNC(=O)c2cccc(S(=O)(=O)N3CCOCC3)c2)cc1	-15.1%	0.0	22.6%	-1.2%	-21.3%	-12.8%
Cc1ccccc1C(=O)N/N=C/c1ccc([N+](=O)[O-])s1	?	-95.9*	4.11µM*	-24.3%	-21.9%	.
Cn1c(=O)oc2cc(S(=O)(=O)N3CCCC(C(=O)Nc4ccccn4)C3)ccc21 (centres undefined)	-3.9%	-23.1	.	.	14.1%	?
Cn1ncc(Oc2ccc([N+](=O)[O-])cc2)c(Cl)c1=O	-13.1%	-90.8*	9.8%[46.1 µM]	0.2%	?	0.6%
COc1ccccc1C1CCCN1Cc1nc(-c2ccc(C)s2)oc1C (centres undefined)	36.0%	-98.9*	?	3.55µM*	?	-19.5%
O=S(=O)(Nc1ccc(F)cc1F)c1ccc(-n2cccn2)cc1	4.9%	-6.8	.	14.4%[46.1 µM]	1.1%	28.2%
Cc1ccc(S(=O)(=O)Nc2ccc(O)c3ccccc23)c(C)c1	-15.7%	?	?	-6.0%	-19.8%	-11.7%
O=C(Nc1ccc2c3c(cccc13)CC2)c1ccccc1	-3.4%	-3.2	.	.	i	47.7%
CCn1nc(-c2ccccc2)nc2c(=O)n(C)c(=O)nc1-2	2.24µM*	.	0.891µM*	?	2.51µM*	1.78µM*
CCCNC(=O)N[C@H]1C=C[C@H](CC(=O)OC)O[C@@H]1CO	2.9%	-2.2	.	.	0.2%	-3.0%
Oc1cccc(C=NNc2ccccn2)c1	-10.0%	64.6	-0.6%	?	-8.4%	36.9%
O[C@@H]1CN(Cc2cccs2)[C@@H](c2ccc(Cl)cc2)C[C@H]1n1cc(C2CC2)nn1	-25.9%	22.1	.	.	-26.9%	-18.6%
Cc1ccccc1CCNC(=O)c1cc2cc(S(=O)(=O)N3CCCCC3)ccc2n1C	-24.6%	-2.9	.	-12.9%[46.1 µM]	-29.5%	?
O=C(c1cccnc1)C1CCCN(Cc2ccc3c(c2)CN(C(=O)c2ccc4[nH]ccc4c2)CCO3)C1 (centres undefined)	10.0%	.	.	.	-2.3%	-9.6%
C=C(C)CO[C@H]1C=C[C@@H](c2ccccc2)O[C@H]1CO	.	.	2.3%[14.2 µM]	.	.	.
O=C(Nc1ccc(F)cc1)c1nn(-c2ccccc2)c(=O)cc1Cl	28.2µM*	-100.2*	7.08µM*	?	?	22.4µM*
O=C(c1ccc(S(=O)(=O)N2CCCC2)cc1)N1CCCCC1	-0.4%	-14.8	8.1%	7.2%	-14.7%	10.0%
CCCCOc1ccccc1C1CC(=O)Nc2ccc3ccccc3c21 (centres undefined)	-8.0%[7.34 µM]	-91.6*	?	-22.8%[46.1 µM]	i[7.34 µM]	-21.2%
Cc1ccc2nc(-c3ccccn3)c(Nc3ccc(F)cc3)n2c1	?	-93.8*	?	?	?	?
Cc1cccc(C)c1NC(=O)c1nc(S(=O)(=O)Cc2ccccc2)ncc1Cl	-8.6%	-100.1*	11.2µM*	?	-29.3%	28.2µM*
O=S(=O)(NCc1ccccc1)NCc1ccccc1F	-3.6%	3.9	20.0%[46.1 µM]	-9.7%[46.1 µM]	i	49.5%
CCOC(=O)N1CCN(c2ncc3c(n2)CC(c2ccc(OC)c(OC)c2)CC3=O)CC1 (centres undefined)	-11.9%	-9.2	-16.6%[46.1 µM]	-2.7%[46.1 µM]	-20.3%	14.1µM*
CN(C)c1ccc(-c2cncnc2Nc2ccccc2)cc1	.	.	.	.	.	-11.1%
CCOC(=O)c1ccc(NC(=O)c2ccc3c(c2)C(=O)N(Cc2cccnc2)C3=O)cc1	.	11.1	.	.	.	17.8µM*
S=C(NCC1CCCO1)Nc1cccc(Cl)c1 (centres undefined)	-14.3%	?	7.3%	24.0%	-24.3%	51.7%
SMILES	VACV Venus inh	HCMV antiviral	Marburg entry inh	LASV entry inh	VACV mCherry inh	FMDV inh
Cc1cc(C)nc(SC2=CS(=O)(=O)c3ccccc32)n1	2µM*	-5.5	4.47µM*	?	12.6µM*	?
CCOC(=O)C1(CC2CC2)CCN(Cc2ccc(OC)cc2F)CC1	1.6%	?	10µM*	?	-18.3%	?
CC(C)C[C@@H](CN)NC(=O)c1nc[nH]c1C(=O)N[C@@H](C)C(=O)CNC[C@H](CC(C)C)NC(=O)c1nc[nH]c1C(=O)N[C@@H](Cc1ccccc1)C(=O)O	-1.2%	-13.7	.	.	?	-19.6%
C[C@@H]1CN([C@@H](C)CO)C(=O)c2cc(-c3cccnc3)cnc2O[C@H]1CN(C)C(=O)c1cccc(F)c1	-10.6%	17.1	.	.	-0.8%	0.0%
COc1ccc(C(=O)N2CCC(c3noc4ccccc34)CC2)cc1OC	.	-64.9*	.	.	.	.
COc1ccc(S(=O)(=O)N2CCCCCC2)cc1C(=O)N(C)CCOc1ccc(Cl)cc1	-8.1%	-39.1	?	17.8µM*	-7.2%	?
CCN(CCCN(C)C)c1ccc(/C=C/c2ccnc3ccccc23)cc1	7.0%	.	.	.	-18.8%	.
COC(=O)c1ccc(C2c3c(-c4ccc(Br)cc4)n[nH]c3C(=O)N2c2ccc(Cl)cc2)cc1 (centres undefined)	?	-103.4*	?	?	?	?
c1ccc(CCn2c3ccccc3c3nnc(SCc4ccc5nonc5c4)nc32)cc1	6.7%	-81.5*	3.26µM*	5.8µM*	-20.2%	?
CCOc1ccccc1N(CC)C(=O)c1ccc2c(=O)n3c(nc2c1)CCCCC3	-8.0%	?	8.91µM*	-8.1%[46.1 µM]	-14.4%	-21.1%
O=C1CC(c2ccc(Cl)cc2)N=C(NC(=O)c2ccccc2)N1 (centres undefined)	-14.8%	-3.5	.	-16.5%[46.1 µM]	-7.2%	-21.7%
CN(C)c1ccc(C(=O)N/N=C/c2cc(Br)cc(Br)c2O)cc1	-36.0%	-90.1*	?	?	-38.6%	-15.4%
CCN(CC)C(=O)c1ccccc1NC(=O)CN1C(=O)c2ccccc2S1(=O)=O	-7.3%	-30.9	12.8%[46.1 µM]	-1.0%	i	-7.3%
CC(=O)c1c(C)n(-c2ccccc2)c2ccc(O)cc12	.	-63.8*	14.2%	2.4%	.	-29.5%
CC(=O)N1CCN(C(=O)c2ccc(Cl)c(S(=O)(=O)N3CCCCCC3)c2)CC1	-7.1%	0.0	-22.3%	-7.0%	i	-7.5%
O=C(c1cccnc1)N1C[C@H]2[C@@H](c3ccccc31)[C@@H](CO)N2C(=O)Nc1ccccc1Cl	.	0.0	.	.	.	.
CC(C)=CCCC(C)=CCON=C1C[C@@H](O)[C@@H](O)[C@@H]2[C@H]3C(=O)N(Cc4ccc5c(c4)OCO5)C(=O)[C@@H]3CC[C@@H]12	.	.	-43.7%[14.2 µM]	-0.6%[14.3 µM]	.	.
CCC1CO/C(=C(\C(Cl)=C(Cl)Cl)[N+](=O)[O-])N1 (centres undefined)	?	-12.9	-13.8%[46.1 µM]	2.5%	?	-20.8%
CCc1nnc(NC(=O)C2CC(=O)N(CCc3ccc(F)cc3)C2)s1 (centres undefined)	-5.7%	-64.0*	-1.4%[46.1 µM]	-1.7%[46.1 µM]	-5.9%	2.2%
Cc1nc(-c2ccc(S(=O)(=O)Nc3ccc(OC(F)(F)F)cc3)cc2)co1	-0.6%	-15.2	.	-2.6%[46.1 µM]	-1.7%	-5.7%
S=C(NC1CCCC1)N1CCN(c2ccccn2)CC1	-14.7%	-62.4*	22.7%	6.0%	-11.7%	0.0%
COc1ccc(C2CN=NC2C(=O)c2ccccc2)cc1 (centres undefined)	-20.0%	-64.4*	.	.	-10.0%	38.8%
CC1(C)CC(=O)c2cc(C(=O)Nc3cccc4ccccc34)c(=O)[nH]c2C1	-22.1%	.	.	.	-19.0%	.
Cc1oc(-c2ccccc2NC(=O)C2CCCO2)nc1CNC(=O)c1cc(Cl)ccc1F (centres undefined)	-2.7%	.	.	.	-10.1%	-8.8%

Bioassay records from PubChem.
